The supplement of paper PMC11732987, “Enantioselective OTUD7B fragment discovery through chemoproteomics screening and high-throughput optimisation” (Communications Chemistry, 2025)

Key:
Experiment in all cases: log2 ratio of Biotin-Ahx-Ub-VS probe labelling (fragment/DMSO); higher = less target engagement (more negative = stronger competition), active = hit call of the paper (q ≤ 0.05, log2 ratio ≤ -1)
Details in all cases: compound concentration: 200 uM; treatment time: 3 h
USP16 = USP16 (UniProt Q9Y5T5)
Sequence of USP16 (Q9Y5T5 whole entry, looked up, the tested form may be a part): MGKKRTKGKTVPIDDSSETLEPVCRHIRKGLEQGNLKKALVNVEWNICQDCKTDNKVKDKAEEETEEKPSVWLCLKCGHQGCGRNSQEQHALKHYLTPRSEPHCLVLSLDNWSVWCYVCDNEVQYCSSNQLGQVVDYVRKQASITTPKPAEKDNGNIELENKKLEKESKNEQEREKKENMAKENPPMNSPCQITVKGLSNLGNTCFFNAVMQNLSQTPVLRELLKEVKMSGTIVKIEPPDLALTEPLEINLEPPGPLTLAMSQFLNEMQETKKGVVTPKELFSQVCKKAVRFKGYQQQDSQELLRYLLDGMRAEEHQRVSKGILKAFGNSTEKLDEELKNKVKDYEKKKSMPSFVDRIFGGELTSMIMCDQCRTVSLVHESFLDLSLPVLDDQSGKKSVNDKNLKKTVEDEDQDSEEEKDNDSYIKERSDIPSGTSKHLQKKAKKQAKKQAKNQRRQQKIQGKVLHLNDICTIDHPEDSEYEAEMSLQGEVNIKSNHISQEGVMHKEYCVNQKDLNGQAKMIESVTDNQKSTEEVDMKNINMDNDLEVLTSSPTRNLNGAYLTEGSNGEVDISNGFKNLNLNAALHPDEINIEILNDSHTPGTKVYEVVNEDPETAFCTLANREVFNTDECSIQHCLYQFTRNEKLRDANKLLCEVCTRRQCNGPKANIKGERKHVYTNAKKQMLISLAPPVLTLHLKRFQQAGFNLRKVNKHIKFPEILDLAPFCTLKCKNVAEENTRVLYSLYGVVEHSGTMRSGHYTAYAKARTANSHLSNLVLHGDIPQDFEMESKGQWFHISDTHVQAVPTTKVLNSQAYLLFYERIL
How it was run: (§1)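 Labelled DUBs from HEK293T lysate were NeutrAvidin-enriched, digested with LysC and trypsin, and run by diaPASEF LC-MS/MS. Before that, each 495 µg sample in Tris/CHAPS/IGEPAL buffer with protease inhibitors was treated in triplicate with fragment at 200 µM or vehicle for 3 h, then with Biotin-Ahx-Ub-VS at 0.5 µM final for 1 h. Values are average log2 ratios of fragment over vehicle by unpaired t-test, based on global-median-normalised Spectronaut label-free quantities from proteins with ≥2 unique peptides.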

USP19 = molecular target: T1, USP19 (UniProt O94966)
T1 sequence (whole entry): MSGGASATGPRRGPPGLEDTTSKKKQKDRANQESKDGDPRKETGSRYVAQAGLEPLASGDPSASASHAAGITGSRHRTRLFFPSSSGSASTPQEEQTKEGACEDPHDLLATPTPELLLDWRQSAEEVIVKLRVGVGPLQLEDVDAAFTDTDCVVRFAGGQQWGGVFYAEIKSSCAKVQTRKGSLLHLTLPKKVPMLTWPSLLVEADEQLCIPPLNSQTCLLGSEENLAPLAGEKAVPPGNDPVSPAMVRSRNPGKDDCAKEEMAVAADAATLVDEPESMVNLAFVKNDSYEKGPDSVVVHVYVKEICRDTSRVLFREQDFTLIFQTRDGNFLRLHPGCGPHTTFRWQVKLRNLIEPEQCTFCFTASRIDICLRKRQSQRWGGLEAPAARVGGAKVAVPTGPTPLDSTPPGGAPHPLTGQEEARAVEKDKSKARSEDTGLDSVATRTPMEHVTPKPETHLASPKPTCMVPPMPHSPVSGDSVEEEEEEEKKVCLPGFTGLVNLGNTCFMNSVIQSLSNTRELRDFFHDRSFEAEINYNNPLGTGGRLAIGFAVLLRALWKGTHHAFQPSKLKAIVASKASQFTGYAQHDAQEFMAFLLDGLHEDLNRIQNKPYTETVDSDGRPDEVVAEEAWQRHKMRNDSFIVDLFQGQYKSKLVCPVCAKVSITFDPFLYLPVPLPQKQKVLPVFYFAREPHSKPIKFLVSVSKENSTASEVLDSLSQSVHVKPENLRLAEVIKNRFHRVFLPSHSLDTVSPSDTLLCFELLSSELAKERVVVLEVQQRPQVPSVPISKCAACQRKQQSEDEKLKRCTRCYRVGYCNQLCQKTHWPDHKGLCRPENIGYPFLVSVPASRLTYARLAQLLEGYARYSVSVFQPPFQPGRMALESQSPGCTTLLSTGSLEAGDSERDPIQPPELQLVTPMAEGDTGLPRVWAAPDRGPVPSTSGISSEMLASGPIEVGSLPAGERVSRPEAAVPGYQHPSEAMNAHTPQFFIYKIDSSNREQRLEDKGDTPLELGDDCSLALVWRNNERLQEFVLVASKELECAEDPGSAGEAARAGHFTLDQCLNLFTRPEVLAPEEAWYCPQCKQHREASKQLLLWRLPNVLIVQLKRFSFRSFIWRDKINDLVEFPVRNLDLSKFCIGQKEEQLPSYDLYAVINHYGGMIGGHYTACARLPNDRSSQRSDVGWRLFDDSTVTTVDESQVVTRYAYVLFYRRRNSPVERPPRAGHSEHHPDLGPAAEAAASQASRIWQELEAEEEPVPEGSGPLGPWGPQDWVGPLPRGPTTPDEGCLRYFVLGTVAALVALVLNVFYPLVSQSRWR
How it was run: as §1

USP24 = USP24 (UniProt Q9UPU5)
Sequence of USP24 (Q9UPU5 whole entry): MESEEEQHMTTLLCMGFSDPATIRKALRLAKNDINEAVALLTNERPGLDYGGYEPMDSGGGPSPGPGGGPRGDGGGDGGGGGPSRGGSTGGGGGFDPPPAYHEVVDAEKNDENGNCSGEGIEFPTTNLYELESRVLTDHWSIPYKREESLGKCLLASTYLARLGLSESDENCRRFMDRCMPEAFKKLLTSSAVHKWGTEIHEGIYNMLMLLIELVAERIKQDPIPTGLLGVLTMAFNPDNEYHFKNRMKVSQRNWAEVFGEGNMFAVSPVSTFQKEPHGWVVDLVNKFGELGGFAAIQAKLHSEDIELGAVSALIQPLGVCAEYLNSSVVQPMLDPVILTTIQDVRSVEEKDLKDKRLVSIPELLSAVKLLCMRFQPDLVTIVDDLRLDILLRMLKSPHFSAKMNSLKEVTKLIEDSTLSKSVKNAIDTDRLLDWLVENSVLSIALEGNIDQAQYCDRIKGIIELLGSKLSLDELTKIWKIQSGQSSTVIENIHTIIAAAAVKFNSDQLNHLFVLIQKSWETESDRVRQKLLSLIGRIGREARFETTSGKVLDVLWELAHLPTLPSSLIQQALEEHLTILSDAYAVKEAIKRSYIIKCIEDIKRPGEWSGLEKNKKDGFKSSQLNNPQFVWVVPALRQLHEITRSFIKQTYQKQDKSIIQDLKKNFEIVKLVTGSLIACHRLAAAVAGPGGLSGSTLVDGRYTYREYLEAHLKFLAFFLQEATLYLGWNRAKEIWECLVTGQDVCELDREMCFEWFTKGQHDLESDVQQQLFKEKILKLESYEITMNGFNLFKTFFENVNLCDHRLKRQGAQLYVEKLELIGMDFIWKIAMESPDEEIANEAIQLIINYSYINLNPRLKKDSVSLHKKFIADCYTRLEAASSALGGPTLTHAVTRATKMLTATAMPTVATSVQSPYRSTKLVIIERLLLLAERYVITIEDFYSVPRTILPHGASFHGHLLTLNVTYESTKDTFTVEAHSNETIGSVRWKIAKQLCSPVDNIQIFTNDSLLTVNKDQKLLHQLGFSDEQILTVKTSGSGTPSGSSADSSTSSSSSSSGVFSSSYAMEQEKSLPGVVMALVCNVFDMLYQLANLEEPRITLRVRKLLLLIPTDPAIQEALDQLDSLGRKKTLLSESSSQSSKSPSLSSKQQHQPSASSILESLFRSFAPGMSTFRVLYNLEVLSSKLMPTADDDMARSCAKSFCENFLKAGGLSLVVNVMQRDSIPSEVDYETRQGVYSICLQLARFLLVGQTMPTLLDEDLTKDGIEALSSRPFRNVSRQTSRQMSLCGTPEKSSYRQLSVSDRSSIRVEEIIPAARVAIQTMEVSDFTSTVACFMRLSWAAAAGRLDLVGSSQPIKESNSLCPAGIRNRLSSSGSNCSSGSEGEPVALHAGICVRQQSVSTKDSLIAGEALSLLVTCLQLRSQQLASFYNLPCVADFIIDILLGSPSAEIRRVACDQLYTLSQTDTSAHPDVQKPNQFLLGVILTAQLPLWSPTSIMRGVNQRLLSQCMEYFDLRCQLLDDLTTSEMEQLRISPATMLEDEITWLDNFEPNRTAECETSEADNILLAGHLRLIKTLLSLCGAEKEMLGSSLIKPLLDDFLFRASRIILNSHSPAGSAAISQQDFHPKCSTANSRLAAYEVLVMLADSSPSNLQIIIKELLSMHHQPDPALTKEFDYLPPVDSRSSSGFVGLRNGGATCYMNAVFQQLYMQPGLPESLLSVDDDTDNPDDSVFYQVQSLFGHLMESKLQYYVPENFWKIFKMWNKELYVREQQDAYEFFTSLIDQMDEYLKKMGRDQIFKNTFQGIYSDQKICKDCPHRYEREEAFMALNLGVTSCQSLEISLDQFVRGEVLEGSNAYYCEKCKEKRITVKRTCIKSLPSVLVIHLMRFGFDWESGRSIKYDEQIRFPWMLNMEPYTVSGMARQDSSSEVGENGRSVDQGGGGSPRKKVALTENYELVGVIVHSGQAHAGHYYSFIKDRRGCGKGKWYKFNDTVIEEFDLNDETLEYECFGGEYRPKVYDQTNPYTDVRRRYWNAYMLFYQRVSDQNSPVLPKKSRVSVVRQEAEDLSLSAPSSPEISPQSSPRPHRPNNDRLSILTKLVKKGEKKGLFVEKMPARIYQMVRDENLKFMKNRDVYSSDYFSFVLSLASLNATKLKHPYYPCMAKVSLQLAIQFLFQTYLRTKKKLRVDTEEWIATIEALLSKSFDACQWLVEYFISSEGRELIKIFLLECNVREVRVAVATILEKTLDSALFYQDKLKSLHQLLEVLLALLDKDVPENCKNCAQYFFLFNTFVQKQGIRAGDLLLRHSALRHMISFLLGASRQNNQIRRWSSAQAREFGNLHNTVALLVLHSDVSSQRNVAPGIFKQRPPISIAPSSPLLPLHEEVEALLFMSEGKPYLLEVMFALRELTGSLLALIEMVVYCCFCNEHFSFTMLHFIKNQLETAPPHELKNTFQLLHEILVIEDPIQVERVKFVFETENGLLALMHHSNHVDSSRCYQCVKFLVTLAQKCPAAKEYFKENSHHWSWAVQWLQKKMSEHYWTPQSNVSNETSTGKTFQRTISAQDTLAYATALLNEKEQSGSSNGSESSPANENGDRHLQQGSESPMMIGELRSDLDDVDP
How it was run: as §1

USP25 = molecular target: T2, USP25 (UniProt Q9UHP3)
T2 sequence (whole entry): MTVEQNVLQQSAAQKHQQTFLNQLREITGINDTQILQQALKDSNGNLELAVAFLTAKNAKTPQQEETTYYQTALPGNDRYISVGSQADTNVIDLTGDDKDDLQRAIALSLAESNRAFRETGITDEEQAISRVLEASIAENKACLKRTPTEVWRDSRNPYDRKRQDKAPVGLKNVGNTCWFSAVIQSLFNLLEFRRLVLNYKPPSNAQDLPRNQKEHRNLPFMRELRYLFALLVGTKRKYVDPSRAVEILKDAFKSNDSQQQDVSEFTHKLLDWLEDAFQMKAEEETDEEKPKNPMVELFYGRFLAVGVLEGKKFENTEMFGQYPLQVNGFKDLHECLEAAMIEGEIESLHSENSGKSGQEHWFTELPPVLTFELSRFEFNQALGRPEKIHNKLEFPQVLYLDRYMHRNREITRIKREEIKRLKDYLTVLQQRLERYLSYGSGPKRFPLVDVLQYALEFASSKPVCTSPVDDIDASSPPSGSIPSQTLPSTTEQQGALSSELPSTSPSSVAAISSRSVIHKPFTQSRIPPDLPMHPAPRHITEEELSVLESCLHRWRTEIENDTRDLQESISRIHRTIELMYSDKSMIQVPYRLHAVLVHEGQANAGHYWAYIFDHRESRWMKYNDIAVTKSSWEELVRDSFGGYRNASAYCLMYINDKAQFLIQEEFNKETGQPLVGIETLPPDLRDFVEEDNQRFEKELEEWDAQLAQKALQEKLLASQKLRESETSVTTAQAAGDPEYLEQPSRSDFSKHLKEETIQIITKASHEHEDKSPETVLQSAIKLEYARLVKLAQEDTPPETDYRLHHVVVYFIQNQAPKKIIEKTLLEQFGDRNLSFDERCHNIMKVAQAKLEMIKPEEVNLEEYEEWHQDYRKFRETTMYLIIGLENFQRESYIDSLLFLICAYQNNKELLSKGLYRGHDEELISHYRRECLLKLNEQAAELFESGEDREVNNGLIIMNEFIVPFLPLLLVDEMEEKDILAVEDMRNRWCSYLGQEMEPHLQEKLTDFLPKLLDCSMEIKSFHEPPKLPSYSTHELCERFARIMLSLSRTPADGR
How it was run: as §1

USP28 = molecular target: T3, USP28 (UniProt Q96RU2)
T3 sequence (whole entry): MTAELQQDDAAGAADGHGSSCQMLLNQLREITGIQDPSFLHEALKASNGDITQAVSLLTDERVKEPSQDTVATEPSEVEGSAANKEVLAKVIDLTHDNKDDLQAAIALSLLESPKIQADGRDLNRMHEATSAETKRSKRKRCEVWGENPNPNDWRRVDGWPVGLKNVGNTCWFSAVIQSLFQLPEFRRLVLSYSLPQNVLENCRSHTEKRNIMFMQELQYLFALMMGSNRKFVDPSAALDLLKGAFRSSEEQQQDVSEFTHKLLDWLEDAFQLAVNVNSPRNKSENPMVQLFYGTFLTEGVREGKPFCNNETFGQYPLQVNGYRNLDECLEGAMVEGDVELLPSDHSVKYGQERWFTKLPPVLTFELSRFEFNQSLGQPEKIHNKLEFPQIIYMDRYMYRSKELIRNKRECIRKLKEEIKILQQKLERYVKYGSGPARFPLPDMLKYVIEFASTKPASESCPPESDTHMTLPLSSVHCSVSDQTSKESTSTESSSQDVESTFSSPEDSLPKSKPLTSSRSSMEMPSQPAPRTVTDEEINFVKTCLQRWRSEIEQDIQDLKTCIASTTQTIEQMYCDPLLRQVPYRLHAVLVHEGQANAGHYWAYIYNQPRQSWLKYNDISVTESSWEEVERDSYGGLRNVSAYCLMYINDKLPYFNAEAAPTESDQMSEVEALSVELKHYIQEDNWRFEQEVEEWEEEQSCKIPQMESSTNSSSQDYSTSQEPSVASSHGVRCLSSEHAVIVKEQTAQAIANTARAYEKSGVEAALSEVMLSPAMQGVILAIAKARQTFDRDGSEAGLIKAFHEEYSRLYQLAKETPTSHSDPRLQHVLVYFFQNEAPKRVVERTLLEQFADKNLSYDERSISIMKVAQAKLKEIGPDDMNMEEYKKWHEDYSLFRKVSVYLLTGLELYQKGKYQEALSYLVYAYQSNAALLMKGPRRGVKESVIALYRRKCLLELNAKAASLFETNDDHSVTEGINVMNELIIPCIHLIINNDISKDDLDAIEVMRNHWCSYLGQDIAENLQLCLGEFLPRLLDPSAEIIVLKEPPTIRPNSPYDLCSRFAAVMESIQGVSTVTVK
How it was run: as §1

Measured: log2 ratio of Biotin-Ahx-Ub-VS probe labelling

O=C(CCl)N1CCCN(C(=O)c2ccc(Cl)cc2)CC1
inactive: USP16 -0.13 | USP19 -0.449 | USP24 -0.433 | USP25 -0.628 | USP28 -0.618
